# Reference: PubChem BioAssay (Tox21)
# A number with no mark means an inactive call. Inconclusive results are not listed. A call without a number means that no potency is given here. The source made the active and inactive calls. Unless noted, calls come from the whole dose curve; as a rule, active = well fitted curve in the direction sought with a large enough effect in the repeat runs; inconclusive = weak or mixed curves; inactive = no such curve, though single readings can be large; an effect the other way counts as inactive or inconclusive.
# Assays:
# [1] = qHTS assay to identify small molecule agonists of the estrogen receptor alpha (ER-alpha) signaling pathway in the presence of an antagonist - cell viability counter screen (AID 1259386);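 note: cells exposed to compounds for 22 h at 37 °C before the viability read; nearly all actives have a fitted effect of over 30% in size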; note: potency is the fitted concentration of half-maximal effect
# Method in brief: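 Fluorescent CellTiter-Fluor viability signal from VM7Luc4E2 cells, with the reagent added during the final hour of a 22hr compound exposure at 37C in the presence of 10.0nM ICI-182,780.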
# [2] = qHTS assay to identify small molecule antagonists of the progesterone receptor (PR) signaling pathway - cell viability counter screen (AID 1346798); note: nearly all actives have a fitted effect of over 50% in size; note: potency is the fitted concentration of half-maximal effect
# Method in brief: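 Cytotoxicity read as CellTiter-Glo luminescence (30 min, room temperature) in the same wells as the beta-lactamase readout. HEK293T PR-UAS-bla cells in charcoal-stripped 2% FBS received compound and R5020, then 16 h at 37C, 5% CO2.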
# [3] = qHTS assay to identify small molecule agonists of the progesterone receptor (PR) signaling pathway - cell viability counter screen (AID 1346799; calls by dose curve; note: nearly all actives have a fitted effect of over 45% in size; note: potency is the fitted concentration of half-maximal effect)
# Method in brief: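 Cytotoxicity measured by CellTiter-Glo luminescence (30 min, RT) in the same wells as the PR beta-lactamase agonist read. Those HEK293T cells had 16 h compound treatment at 37 C in 2% charcoal-stripped FBS medium.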
# [4] = qHTS assay to identify small molecule antagonists of the TGF-beta/Smad signaling pathway - cell viability counter screen (AID 1346824); note: nearly all actives have a fitted effect of over 50% in size; note: potency is the fitted concentration of half-maximal effect
# Method in brief: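 Cytotoxicity counter-screen run in the same wells as the beta-lactamase Smad reporter read: CellTiter-Glo luminescence after 30 min at room temperature. HEK 293T SBE-bla cells had 5 hr compound exposure at 37 C with TGF-beta1 (0.25 ng/mL stock).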
# [5] = qHTS assay to identify small molecule agonists of the TGF-beta/Smad signaling pathway - cell viability counter screen (AID 1346829); note: top concentration of the series differs between compounds; nearly all actives have a fitted effect of over 45% in size
# Method in brief: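 Cytotoxicity counter screen: CellTiter-Glo luminescence (30 min, room temperature) measured in the SBE-bla HEK 293T reporter wells after 5 hr compound treatment at 37 C and the 2 hr substrate step.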
# [6] = qHTS assay to identify small molecule agonists of the TGF-beta/Smad signaling pathway (AID 1346859; active = well fitted activation curve with a large enough effect in the signal ratio in the repeat runs, not every such curve was filed as active; the % refers to the signal ratio; note: series mostly up to about 77 µM)
# Method in brief: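 Fluorescence (ex 405 nm; em 460 and 530 nm) was read 2 h after LiveBLAzer FRET substrate at RT. The preceding compound treatment of overnight-plated SBE-bla HEK293T cells lasted 5 h at 37 C.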
# [7] = target: Thyrotropin-releasing hormone receptor (Homo sapiens) (UniProt P34981); test: qHTS assay to identify small molecule antagonists of the thyrotropin-releasing hormone receptor (TRHR) signaling pathway (AID 1346877; active = well fitted inhibition curve with a large enough effect in the repeat runs, not every such curve was filed as active; note: series mostly up to about 51 µM)
# Method in brief: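 In this cell-based calcium flux format, HEK293 cells expressing TRHR received test compound for 5 min before the agonist TRH (1 nM final). Dye loading lasted 2 h at 37 °C.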
# [8] = target: Thyrotropin-releasing hormone receptor (Homo sapiens) (UniProt P34981); test: qHTS assay to identify small molecule agonists of the thyrotropin-releasing hormone receptor (TRHR) signaling pathway (AID 1346891; calls by dose curve; note: series mostly up to about 58 µM)
# Method in brief: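 Agonist-mode intracellular calcium readout: kinetic fluorescence over 3 min at 1 s intervals after compound addition to TRHR-HEK293 cells (18 h seeded, 2 h dye-loaded at 37 C). Fifteen concentrations, triplicates.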
# [9] = target: Progesterone receptor (Homo sapiens) (UniProt P06401); test: qHTS assay to identify small molecule antagonists of the progesterone receptor (PR) signaling pathway (AID 1346795; active = well fitted inhibition curve with a large enough effect in the signal ratio in the repeat runs, not every such curve was filed as active; the % refers to the signal ratio; note: potency is the fitted concentration of half-maximal effect)
# Method in brief: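 Antagonist mode with agonist R5020 at 1 nM final and 16 hr incubation at 37C. Reporter was beta-lactamase driven by UAS in HEK293T (PR-UAS-bla), 2% charcoal-stripped serum; signal from LiveBLAzer FRET substrate, 2 hr at room temperature.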
# Chain of Thyrotropin-releasing hormone receptor (Homo sapiens) (P34981 whole entry, looked up): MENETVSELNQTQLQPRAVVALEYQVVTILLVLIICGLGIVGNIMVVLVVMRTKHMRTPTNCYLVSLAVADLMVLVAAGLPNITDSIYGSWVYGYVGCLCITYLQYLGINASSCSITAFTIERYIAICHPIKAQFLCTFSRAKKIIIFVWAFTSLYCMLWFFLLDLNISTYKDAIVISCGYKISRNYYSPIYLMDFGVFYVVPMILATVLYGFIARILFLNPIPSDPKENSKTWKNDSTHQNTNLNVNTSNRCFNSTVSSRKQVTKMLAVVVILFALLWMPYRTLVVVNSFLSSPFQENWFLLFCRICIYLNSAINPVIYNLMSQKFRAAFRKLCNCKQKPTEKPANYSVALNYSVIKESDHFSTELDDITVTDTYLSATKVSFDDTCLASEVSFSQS
# Chain of Progesterone receptor (Homo sapiens) (P06401 whole entry, looked up): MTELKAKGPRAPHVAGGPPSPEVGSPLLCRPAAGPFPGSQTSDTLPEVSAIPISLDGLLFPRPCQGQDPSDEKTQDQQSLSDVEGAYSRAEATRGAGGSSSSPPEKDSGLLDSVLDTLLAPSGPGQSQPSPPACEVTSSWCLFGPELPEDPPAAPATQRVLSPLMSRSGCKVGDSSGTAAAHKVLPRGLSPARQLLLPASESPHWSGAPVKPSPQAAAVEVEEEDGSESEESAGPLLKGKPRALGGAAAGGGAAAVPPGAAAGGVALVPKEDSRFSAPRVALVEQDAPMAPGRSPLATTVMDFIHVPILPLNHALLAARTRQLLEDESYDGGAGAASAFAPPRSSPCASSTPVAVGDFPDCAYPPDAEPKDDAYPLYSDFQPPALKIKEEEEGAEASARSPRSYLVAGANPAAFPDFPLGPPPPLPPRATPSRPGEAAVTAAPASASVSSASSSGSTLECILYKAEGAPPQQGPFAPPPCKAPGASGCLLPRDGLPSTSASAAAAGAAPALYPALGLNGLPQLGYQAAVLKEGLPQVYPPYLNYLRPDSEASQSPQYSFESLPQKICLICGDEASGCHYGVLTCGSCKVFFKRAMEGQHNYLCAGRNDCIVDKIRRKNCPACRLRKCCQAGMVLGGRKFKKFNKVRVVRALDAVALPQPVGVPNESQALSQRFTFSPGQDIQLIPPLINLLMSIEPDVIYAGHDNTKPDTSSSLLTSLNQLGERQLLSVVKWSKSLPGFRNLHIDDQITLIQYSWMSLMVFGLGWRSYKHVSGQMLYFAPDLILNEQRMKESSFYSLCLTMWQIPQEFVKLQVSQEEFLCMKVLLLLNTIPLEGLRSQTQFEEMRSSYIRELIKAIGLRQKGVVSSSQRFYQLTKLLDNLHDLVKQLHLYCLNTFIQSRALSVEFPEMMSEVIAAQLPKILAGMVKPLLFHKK
Structure (SMILES),Potency [1],Potency [2],Potency [3],Potency [4],Potency [5],Potency [6],outcome [7],Potency [8],Potency [9]
CCn1cc(C(=O)O)c(=O)c2cc(F)c(N3CCNCC3)cc21,inactive,inactive,inactive,inactive,inactive,inactive,inactive,inactive,
CC1(C)[C@H](C(=O)O)N2C(=O)C[C@H]2S1(=O)=O,inactive,inactive,inactive,inactive,inactive,inactive,inactive,inactive,
CCCCOc1ccc(OCCCN2CCOCC2)cc1,inactive,inactive,inactive,inactive,inactive,inactive,,,
CCCCCCNC(=O)n1cc(F)c(=O)[nH]c1=O,inactive,inactive,inactive,inactive,inactive,inactive,inactive,inactive,
C=C1c2cccc(O)c2C(O)=C2C(=O)[C@]3(O)C(O)=C(C(N)=O)C(=O)[C@@H](N(C)C)[C@@H]3[C@@H](O)[C@H]12,inactive,inactive,inactive,inactive,inactive,inactive,inactive,inactive,
c1ccc2c(c1)CCc1ccccc1N2,inactive,inactive,inactive,,inactive,inactive,inactive,inactive,
CO/N=C(/C(=O)N[C@@H]1C(=O)N2C(C(=O)O)=C(COC(N)=O)CS[C@H]12)c1ccco1,inactive,inactive,inactive,inactive,inactive,inactive,inactive,inactive,
CC1=C(Br)C(=O)C(Br)=C/C1=C(/c1ccccc1S(=O)(=O)O)c1cc(Br)c(O)c(Br)c1C,18.6 µM (active),inactive,inactive,inactive,inactive,inactive,inactive,inactive,
C=COCC(C)C,inactive,inactive,inactive,inactive,inactive,inactive,inactive,inactive,
CCCCC(CC)CN (centres undefined),inactive,inactive,inactive,inactive,inactive,inactive,inactive,inactive,
CN(C(=O)CN(CCO)CC(=O)N(C)C(C)(C)Cc1ccccc1)C(C)(C)Cc1ccccc1,inactive,inactive,inactive,inactive,inactive,inactive,inactive,inactive,
COc1ccccc1N1CCN(CCCCNC(=O)c2ccc(-c3ccc(C(C)=O)cc3)cc2)CC1,inactive,inactive,inactive,inactive,inactive,inactive,,,
C=CC(=O)[O-].C=CC(=O)[O-].[Zn+2],inactive,67 µM (active),,inactive,inactive,inactive,,,
CO[C@]1(NC(=O)CSC(F)F)C(=O)N2C(C(=O)O)=C(CSc3nnnn3CCO)CO[C@H]21,inactive,inactive,inactive,inactive,inactive,inactive,inactive,inactive,
CCCCCCC(C)(C)C(=O)O,inactive,inactive,inactive,,inactive,inactive,inactive,inactive,
CC1=Nc2ccc3ccccc3c2C1(C)C,inactive,12.2 µM (active),24.3 µM (active),inactive,inactive,,inactive,inactive,
CC(=O)[C@H]1[C@H](C#N)C[C@H]2[C@@H]3CC=C4C[C@@H](O)CC[C@]4(C)[C@H]3CC[C@@]21C,inactive,inactive,inactive,inactive,inactive,,inactive,inactive,
C=CC(=O)OCC1CC2CC1C1CCC(COC(=O)C=C)C21 (centres undefined),inactive,inactive,inactive,inactive,inactive,inactive,inactive,inactive,
OC1(c2ccccc2)CCNCC1,inactive,inactive,inactive,,inactive,inactive,inactive,inactive,
CCCCN(CCCC)C(C(N)=O)c1ccc(OC)cc1 (centres undefined),inactive,inactive,,inactive,inactive,inactive,,,
COc1ccccc1NC(=O)c1cc2ccccc2cc1O,inactive,,,49 µM (active),,inactive,,,24.3 µM (active)
C[C@@H](O)[C@H]1C(=O)N2C(C(=O)O)=C([C@H]3CCCO3)S[C@H]12,inactive,inactive,inactive,inactive,,inactive,inactive,inactive,
CCc1ccccc1,inactive,inactive,inactive,inactive,inactive,inactive,inactive,inactive,
c1ccc2sc(SN(C3CCCCC3)C3CCCCC3)nc2c1,inactive,inactive,inactive,inactive,inactive,inactive,,,
C[C@H]1c2cccc(O)c2C(O)=C2C(=O)[C@]3(O)C(O)=C(C(N)=O)C(=O)[C@@H](N(C)C)[C@@H]3[C@@H](O)[C@@H]21,inactive,inactive,inactive,,inactive,,inactive,inactive,
OCCN1CCN(CCCN2c3ccccc3Sc3ccc(Cl)cc32)CC1,inactive,23.7 µM (active),13.3 µM (active),inactive,inactive,inactive,inactive,inactive,
